Measured values as given in PubChem BioAssay.
For part of these data: Results with a measured potency or affinity are listed apart. Calls of active or inactive are those of the source. Unless noted, no rule for the calls is given here.

Tests used:
[1] = antimalarial activity against Dd2 strain (AID 2302;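 active = growth inhibition above 50% at the single 2 µM test dose, taken to imply half-maximal potency below 2 µM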;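 also: 0% = DMSO untreated growth and 100% = chloroquine plus artemisinin killed control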); conditions: P. falciparum Dd2 in RBCs, LDH growth readout, 72 h; at 2 µM; hits give high values
[2] = HepG2 cytotoxicity, primary screen, cytotoxicity control for P. falciparum antimalarial project, cell-based, ATP luminescence (AID 2303;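 active = inhibition above 50%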;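 also: 0% = DMSO wells and 100% = digitonin-killed cells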); conditions: HepG2 viability, 24-48 h, at 10 µM, hits give high values
[3] = target: L-lactate dehydrogenase (Plasmodium falciparum (isolate CDC / Honduras)) (UniProt Q27743); test: PfLDH activity inhibition – cell lysate, 3D7 strain, counter-screen for P. falciparum growth inhibition project (AID 2304);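 also: 0% = vehicle and 100% = reference inhibitor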; conditions: P. falciparum 3D7 crude extract, LDH APAD/NBT absorbance; at 2 µM; hits give high values
L-lactate dehydrogenase (Plasmodium falciparum (isolate CDC / Honduras)), sequence (Q27743 whole entry, looked up): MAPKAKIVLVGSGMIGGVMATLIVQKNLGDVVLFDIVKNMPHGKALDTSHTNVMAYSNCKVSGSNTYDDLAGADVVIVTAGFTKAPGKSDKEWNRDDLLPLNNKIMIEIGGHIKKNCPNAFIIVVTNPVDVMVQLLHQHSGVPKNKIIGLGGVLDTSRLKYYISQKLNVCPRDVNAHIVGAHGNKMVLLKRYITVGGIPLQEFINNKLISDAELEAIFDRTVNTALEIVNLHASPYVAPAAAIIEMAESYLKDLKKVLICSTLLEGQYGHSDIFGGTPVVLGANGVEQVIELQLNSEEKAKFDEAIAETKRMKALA

[4] = inhibition of 3D7 malaria parasite growth – strain 3D7 (AID 2306);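 also: 0% = DMSO wells and 100% = chloroquine plus artemisinin control wells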; conditions: P. falciparum 3D7 erythrocytic growth, LDH absorbance, 72 h; at 2 µM; hits give high values
[5] = target: Calcium-dependent protein kinase 1 (Plasmodium falciparum (isolate 3D7)) (UniProt P62344); test: PfCDPK1 kinase inhibitors, biochemical, TCAMS library (AID 1159585; cut-off not given, nearly all actives have IC50 up to about 0.98 µM;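 also: inhibitors leave more ATP so luminescence rises with inhibition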); conditions: recombinant PfCDPK1, Kinase-Glo ATP depletion luminescence
Calcium-dependent protein kinase 1 (Plasmodium falciparum (isolate 3D7)), sequence (P62344 whole entry, looked up): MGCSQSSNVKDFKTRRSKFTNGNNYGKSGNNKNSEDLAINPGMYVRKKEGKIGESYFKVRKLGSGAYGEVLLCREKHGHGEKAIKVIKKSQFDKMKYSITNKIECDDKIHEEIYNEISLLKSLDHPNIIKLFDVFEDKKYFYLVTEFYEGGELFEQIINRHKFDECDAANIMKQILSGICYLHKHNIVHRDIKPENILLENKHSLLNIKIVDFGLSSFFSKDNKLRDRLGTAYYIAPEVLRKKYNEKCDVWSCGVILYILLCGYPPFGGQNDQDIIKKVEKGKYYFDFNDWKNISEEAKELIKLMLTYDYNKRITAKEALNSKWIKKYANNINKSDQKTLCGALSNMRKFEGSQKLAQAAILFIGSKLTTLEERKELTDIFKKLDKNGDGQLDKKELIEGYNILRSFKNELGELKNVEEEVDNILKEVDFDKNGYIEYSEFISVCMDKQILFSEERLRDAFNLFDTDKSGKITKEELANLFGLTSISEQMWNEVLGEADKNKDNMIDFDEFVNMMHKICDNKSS

[6] = target: Plasmodium falciparum protein kinase 6 (PK6, PF3D7_1337100) (UniProt Q8IDW1); test: PfPK6 kinase inhibitors, biochemical, TCAMS library (AID 1159586); conditions: recombinant PfPK6, Kinase-Glo ATP depletion luminescence
Plasmodium falciparum protein kinase 6 (PK6, PF3D7_1337100), sequence (Q8IDW1 1-305): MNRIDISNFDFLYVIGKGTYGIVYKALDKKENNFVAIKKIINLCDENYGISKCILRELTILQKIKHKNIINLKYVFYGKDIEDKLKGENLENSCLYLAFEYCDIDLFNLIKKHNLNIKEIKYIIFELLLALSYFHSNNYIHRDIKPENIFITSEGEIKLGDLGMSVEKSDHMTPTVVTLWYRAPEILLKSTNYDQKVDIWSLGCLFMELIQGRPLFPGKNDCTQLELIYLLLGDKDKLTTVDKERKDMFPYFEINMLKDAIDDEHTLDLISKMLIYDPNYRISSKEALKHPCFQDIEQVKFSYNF

[7] = target: Protein kinase 7 (PK7), Plasmodium falciparum 3D7 (PF3D7_0213400) (UniProt Q7YTF7); test: inhibition of Plasmodium PK7 catalytic activity – biochemical, TCAMS antimalarial set, Kinase-Glo luminescence (AID 1159587); conditions: recombinant PfPK7, Kinase-Glo ATP depletion luminescence
Protein kinase 7 (PK7), Plasmodium falciparum 3D7 (PF3D7_0213400), sequence (Q7YTF7 1-343): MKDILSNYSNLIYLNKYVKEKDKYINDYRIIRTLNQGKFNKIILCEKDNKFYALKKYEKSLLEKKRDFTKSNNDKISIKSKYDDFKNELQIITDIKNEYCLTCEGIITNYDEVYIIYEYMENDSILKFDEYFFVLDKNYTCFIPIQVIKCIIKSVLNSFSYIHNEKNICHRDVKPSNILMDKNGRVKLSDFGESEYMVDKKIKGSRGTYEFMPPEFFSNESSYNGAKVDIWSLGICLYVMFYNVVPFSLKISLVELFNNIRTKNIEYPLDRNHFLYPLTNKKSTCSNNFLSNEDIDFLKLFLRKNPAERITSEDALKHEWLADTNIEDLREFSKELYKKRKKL

[8] = target: Calcium-dependent protein kinase 4 (Plasmodium falciparum (isolate 3D7)) (UniProt Q8IBS5); test: PfCDPK4 kinase inhibitors, biochemical, TCAMS library (AID 1159588; cut-off not given, nearly all actives have IC50 up to about 0.91 µM); conditions: recombinant PfCDPK4, Kinase-Glo ATP depletion luminescence
Calcium-dependent protein kinase 4 (Plasmodium falciparum (isolate 3D7)), sequence (Q8IBS5 whole entry, looked up): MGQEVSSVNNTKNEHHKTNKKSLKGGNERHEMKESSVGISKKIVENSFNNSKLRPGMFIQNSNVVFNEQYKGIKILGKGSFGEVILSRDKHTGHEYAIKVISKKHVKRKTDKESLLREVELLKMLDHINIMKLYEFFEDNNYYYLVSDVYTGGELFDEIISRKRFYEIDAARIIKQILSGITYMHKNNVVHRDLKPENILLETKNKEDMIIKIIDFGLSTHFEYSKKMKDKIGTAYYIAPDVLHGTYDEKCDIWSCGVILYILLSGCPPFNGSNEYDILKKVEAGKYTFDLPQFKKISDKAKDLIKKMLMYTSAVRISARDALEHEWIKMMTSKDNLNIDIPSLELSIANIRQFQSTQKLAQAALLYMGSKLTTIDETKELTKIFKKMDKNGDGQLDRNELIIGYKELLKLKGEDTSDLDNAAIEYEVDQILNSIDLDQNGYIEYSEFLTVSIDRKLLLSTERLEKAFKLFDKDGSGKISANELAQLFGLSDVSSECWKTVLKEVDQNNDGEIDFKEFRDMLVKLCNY

Structure (SMILES)	growth inhibition [1]	inhibition [2]	inhibition [3]	growth inhibition [4]	outcome [5]	outcome [6]	outcome [7]	outcome [8]
C[C@H](NCCC1CCC(NC(=O)N[C@H](C)C(O)(c2ccccc2)c2ccccc2)CC1)c1cccc2ccccc12 (stereo partly drawn)	58% (active)	43% (inactive)	-2% (inactive)	86% (active)	inactive	inactive	inactive	inactive
CS(=O)(=O)c1ccc(-c2cnc(N)c(-c3ccc(O)cc3)c2)cc1	94% (active)	38% (inactive)	2% (inactive)	84% (active)	inactive	inactive	inactive	inactive
c1ccc2cc(CNCCCN3CCN(CCCNCc4ccc5ccccc5c4)CC3)ccc2c1	65% (active)	60% (active)	2% (inactive)	100% (active)	inactive	inactive	inactive	inactive
COc1cc(C)cc(CN2CCC(Cc3ccccc3)CC2)c1O	94% (active)	35% (inactive)	0% (inactive)	97% (active)	inactive	inactive	inactive	inactive
O=C(NC1CCN(CCC[C@]2(c3ccc(Cl)c(Cl)c3)CCCN(C(=O)c3ccccc3)C2)CC1)c1ccc(F)cc1	68% (active)	52% (active)	-1% (inactive)	90% (active)	inactive	inactive	inactive	inactive
Cc1cc2c(cc1C(F)(F)F)N(C(=O)Nc1cccc(C(=O)NC3CCN(Cc4ccccc4)CC3)c1)CC2	-5% (inactive)	19% (inactive)	-2% (inactive)	91% (active)	inactive	inactive	inactive	inactive
CNCCNc1nccc(N2CCc3ncnc(Nc4ccc(OCc5cccc(F)c5)c(Cl)c4)c3C2)n1	98% (active)	30% (inactive)	-4% (inactive)	100% (active)	inactive	inactive	inactive	inactive
O=c1cc(NCCCNC2CCCc3c2ccc2ccccc32)[nH]c2ccccc12 (stereo not drawn)	30% (inactive)	-1% (inactive)	-2% (inactive)	94% (active)	inactive	inactive	inactive	inactive
COc1cc(/C=C/C(=O)NC2CCC(N3CCC(c4ccccc4C)CC3)CC2)cc(OC)c1 (stereo not drawn)	11% (inactive)	51% (active)	-4% (inactive)	89% (active)	inactive	inactive	inactive	inactive
N#Cc1ccc(CN2CCCN(c3ccc(NC(=O)c4ccc(F)cc4)cc3)CC2)cc1	61% (active)	12% (inactive)	-2% (inactive)	90% (active)	inactive	inactive	inactive	inactive
N=C(N)c1ccc(NC(=O)Cc2nc3ccc(C(=N)N)cc3[nH]2)cc1	81% (active)	4% (inactive)	2% (inactive)	87% (active)	inactive	inactive	inactive	inactive
COc1cc(Nc2ncc3c(C)nc(-c4cc5ccccc5[nH]4)n3n2)cc(OC)c1OC	65% (active)	19% (inactive)	7% (inactive)	91% (active)	inactive	inactive	inactive	inactive
COc1ccc(C=NNc2cc(C)nc3c(C)cccc23)c2ccccc12	98% (active)	3% (inactive)	0% (inactive)	102% (active)	inactive	inactive	inactive	inactive
CC(C)N1CCC(N(Cc2ccc(-c3ccc(C(F)(F)F)cc3)cc2)C(=O)Cn2c(CCc3cccc(F)c3F)nc(=O)c3cccnc32)CC1	80% (active)	100% (active)	6% (inactive)	100% (active)	inactive	inactive	inactive	inactive
CCN(CC)CCCCCNc1c2ccc(Cl)cc2nc2ccc(OC)cc12	99% (active)	96% (active)	4% (inactive)	99% (active)	inactive	inactive	inactive	inactive
Cc1cc(N[C@@H](CC(C)C)C(=O)NC2CCCC2)nc(NCC2CCCCC2)n1	88% (active)	8% (inactive)	0% (inactive)	101% (active)	inactive	inactive	inactive	inactive
Fc1ccc2c(NN=Cc3ccccc3F)ccnc2c1	99% (active)	10% (inactive)	-1% (inactive)	101% (active)	inactive	inactive	inactive	inactive
COc1ccc(OCCCN2CCN(CC(c3ccc(F)cc3)N3CCN(C(C)C)CC3)CC2)c2ccccc12 (stereo not drawn)	32% (inactive)	30% (inactive)	-1% (inactive)	100% (active)	inactive	inactive	inactive	inactive

Structure (SMILES)	growth inhibition [1]	inhibition [2]	inhibition [3]	growth inhibition [4]	outcome [5]	outcome [6]	outcome [7]	outcome [8]
CCCC1(NC[C@@H](O)[C@H](Cc2ccccc2)NC(=O)c2cc(NCC)cc(N3CCCCS3(=O)=O)c2)CCCCC1	98% (active)	4% (inactive)	-4% (inactive)	101% (active)	inactive	inactive	inactive	inactive
O=C(Nc1ccc(Cl)c(Cl)c1)N1CCc2ccc(OCCCN3CCCCC3)cc2CC1	-2% (inactive)	27% (inactive)	-2% (inactive)	92% (active)	inactive	inactive	inactive	inactive
O=S(=O)(c1cccc(Cl)c1F)N(CCC(O)(C(F)(F)F)C(F)(F)F)Cc1cccc(O)c1	86% (active)	-5% (inactive)	0% (inactive)	100% (active)	inactive	inactive	inactive	inactive
Oc1ccc(CCNc2nc(NCc3ccccc3-c3ccc(F)cc3)nc(N3CCNCC3)n2)cc1	24% (inactive)	15% (inactive)	0% (inactive)	92% (active)	inactive	inactive	inactive	inactive
COc1ccc(CN2CCC(CNCCc3ccccc3Oc3ccccc3)CC2)cc1	56% (active)	99% (active)	0% (inactive)	85% (active)	inactive	inactive	inactive	inactive
CCOC(=O)c1cn(CC)c2cc(O[C@@H]3CCN(C(=O)OC(C)(C)C)C3)ccc2c1=O	94% (active)	13% (inactive)	-8% (inactive)	97% (active)	inactive	inactive	inactive	inactive
COc1cccc(C(=O)[C@H]2C[C@@H]2CN(C)CCC(O)c2ccc(Cl)c(Cl)c2)c1 (stereo partly drawn)	95% (active)	17% (inactive)	-2% (inactive)	99% (active)	inactive	inactive	inactive	inactive
COc1ccc(CNCc2cccc(-c3ccc(-c4nc5c(C)cccc5[nH]4)cc3)c2)cc1	70% (active)	23% (inactive)	7% (inactive)	101% (active)	inactive	inactive	inactive	inactive
Cc1cc2ncn(-c3nccc(NCc4cccnc4)n3)c2cc1C	98% (active)	-2% (inactive)	-4% (inactive)	99% (active)	inactive	inactive	inactive	inactive
Cn1c2c(c3ccccc31)CN(CCC1(c3ccc(Cl)c(Cl)c3)CN(C(=O)Cc3ccccc3)CCO1)CC2 (stereo not drawn)	91% (active)	22% (inactive)	0% (inactive)	95% (active)	inactive	inactive	inactive	inactive
COc1ccc2ncc(F)c(CCN3CCC(NCc4cc(OC)c5c(c4)OCCO5)CC3)c2n1	53% (active)	-2% (inactive)	-3% (inactive)	101% (active)	inactive	inactive	inactive	inactive
CC(C)CNCc1cccc(-c2ccccc2CN(C(=O)NCCc2ccccc2)C2CCN(Cc3ccccc3)CC2)c1	82% (active)	42% (inactive)	-6% (inactive)	89% (active)	inactive	inactive	inactive	inactive
O=C(Cn1c(CCc2cccc(F)c2F)nc(=O)c2ccccc21)N(Cc1ccc(-c2ccc(C(F)(F)F)cc2)cc1)C1CCN(C2CCOCC2)CC1	76% (active)	97% (active)	-2% (inactive)	101% (active)	inactive	inactive	inactive	inactive
CC(C)Nc1nc(NCCc2cnc[nH]2)nc(NCc2cccc3ccccc23)n1	0% (inactive)	4% (inactive)	2% (inactive)	90% (active)	inactive	inactive	inactive	inactive
CC(C)c1cc(Oc2c(I)cc(CCCc3ncc[nH]3)cc2I)ccc1O	1% (inactive)	28% (inactive)	0% (inactive)	88% (active)	inactive	inactive	inactive	inactive
Nc1nc(N)c2cc(NS(=O)(=O)c3ccc(-c4ccccc4)cc3)ccc2n1	54% (active)	7% (inactive)	-3% (inactive)	102% (active)	inactive	inactive	inactive	inactive
O=C(c1cc2cccc([N+](=O)[O-])c2[nH]1)N1CCC(CCN2CCC(c3c[nH]c4ccccc34)CC2)CC1	24% (inactive)	45% (inactive)	1% (inactive)	89% (active)	inactive	inactive	inactive	inactive
Cn1cccc1C(=O)C(=O)Nc1ccc(-c2ccc(-c3nc4ccc(F)cc4[nH]3)cc2)cc1	33% (inactive)	44% (inactive)	-3% (inactive)	92% (active)	inactive	inactive	inactive	inactive
